Compound activity (PubChem)
The list is not random: actives were taken first. Their share in the collection is about 3.7%.
HTT promoter inh: Primary qHTS for Identification of Small Molecule Inhibitors of Huntingtin Promoter Activity; actives 0.93% (n = 48,000); Potency, µM (doses to about 57.5 µM), for inactives: at the top dose activity change, negative = inhibition, actives largely listed as inhibitors; HEK293 HTT promoter firefly luciferase reporter, 24 h; further: potency means the concentration at half of the fitted maximal effect; nearly all actives have a fitted effect of over 50% in size
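HEK293 luciferase promoter-reporter cells (2,500/well) plated 24 h, then compounds added at up to 57.5 uM final for 24 h at 37 °C. Firefly luminescence by Dual-Glo, normalized to vehicle (0%) and zero RLU (-100%).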
HTT-AS act: Primary qHTS for Identification of Small Molecule Activators of Huntingtin-Antisense Promoter Activity; HEK293 HTT-AS promoter firefly luciferase reporter, 24 h; response scale: percent change from vehicle, -100% = no light; Potency, µM (top dose mostly 57.5 µM), inactives show at the top dose activity change, positive = activation, most hits filed as activators; actives 0.24% (n = 48,000); further: potency means the concentration at half of the fitted maximal effect; nearly all actives have a fitted effect of over 55% in size
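HEK293 luciferase promoter-reporter cells (2,500/well) plated 24 h, then compounds added at up to 57.5 uM final for 24 h at 37 °C. Firefly luminescence by Dual-Glo, normalized to vehicle (0%) and zero RLU (-100%).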
DRV1 agonist: qHTS for Agonists of Human Resolvin D1 Receptor DRV1; Probable G-protein coupled receptor 32 (Homo sapiens), O75388; AID 1346428, 2018; CHO-K1 GPR32 beta-arrestin PathHunter luminescence, 90 min; zero percent set by DMSO-only wells; actives 2.5% (n = 48,000); activation, % at 76.9 µM;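 active means activation of at least 60% and not above a set upper limit, about 1 call in 100 departs from these limits; inconclusive means activation of 40% to 60%, or above that upper limit; inactive means activation under 40%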; further: 0% is about no effect
Target sequence (O75388 whole entry, looked up): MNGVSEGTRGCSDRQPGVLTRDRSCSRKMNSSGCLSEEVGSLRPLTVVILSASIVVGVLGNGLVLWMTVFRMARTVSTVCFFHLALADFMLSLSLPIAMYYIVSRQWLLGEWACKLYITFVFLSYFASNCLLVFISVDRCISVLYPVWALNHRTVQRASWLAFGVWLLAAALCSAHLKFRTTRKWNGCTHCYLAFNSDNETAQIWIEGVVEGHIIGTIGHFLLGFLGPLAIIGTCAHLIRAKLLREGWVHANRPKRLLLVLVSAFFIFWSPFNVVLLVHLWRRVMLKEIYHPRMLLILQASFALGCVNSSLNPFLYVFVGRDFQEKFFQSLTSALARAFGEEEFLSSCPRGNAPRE
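Agonism was scored by beta-Gal fragment complementation (chemiluminescent read, 1 h detection at ambient temperature) reporting beta-arrestin binding to GPR32 in engineered CHO-K1 cells. Compound treatment lasted 90 min at 37 C, normalized to a DMSO basal control.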
* = called active by the depositor; ? = inconclusive; . = not tested or not shown; [ ] = dose if it differs, or a comment. Unless noted, the call rests on the fitted dose curve; in most records, active means well fitted curve in the direction sought with a large enough effect; inconclusive means small, poorly fitted or top-dose-only effect, or another doubt; inactive means no such curve, though single readings can be large; an effect the other way counts as inactive or inconclusive.

SMILES	HTT promoter inh	HTT-AS act	DRV1 agonist
COc1ccc(Cn2ccc3nc(C)c(C(=O)NCc4ccc(F)cc4)cc3c2=O)cc1	?	-20%	63*
CC[C@@H]1C=C(C)C[C@H](C)C[C@H](OC)[C@H]2O[C@@](O)(C(=O)C(=O)N3CCCC[C@@H]3C(=O)O[C@H](C(C)=C[C@@H]3CC[C@H](Cl)[C@H](OC)C3)[C@H](C)[C@@H](O)CC1=O)[C@H](C)C[C@H]2OC	-11%	-7%	.
Cc1c(Cl)cccc1-c1ccc(C(=O)Nc2ccc(F)cc2)o1	-4%	-6%	61*
COCCCNC(=O)c1ccc(-c2nc(CS(=O)(=O)c3ccc(C)cc3)c(C)o2)cc1	.	.	7
Cc1ccc(NC(=O)CCOc2ccccc2)cc1	48%	10µM*	-9
O=C(NCCn1cc(SCc2cccc(F)c2)c2ccccc21)c1cccc(C(F)(F)F)c1	?	-49%	24
CN1CCCCC1CCN1c2ccccc2Sc2ccc(S(C)=O)cc21 (configuration not stated)	0%	-4%	64*
CNS(=O)(=O)c1cn(CC(=O)Nc2ccc(OC)c(Cl)c2)cc1S(=O)(=O)NC	3%	-9%	-4
CN(C)Cc1c(C(=O)NCCOc2ccc(C(=O)NO)cc2)oc2ccccc12	278%	?	.
CCCCCCCCCCCCCCCC(=O)O[C@H]1[C@@H](O)[C@@H](O)[C@@H]([C@H](NC(=O)[C@@H]2C[C@@H](CCC)CN2C)[C@H](C)Cl)O[C@@H]1SC	-4%	-11%	.
CCCC(O)c1nc2ccccc2n1CCCCOc1ccc(OC)cc1 (configuration not stated)	-36%	-36%	91*
NC[C@H]1O[C@H](O[C@@H]2[C@@H](O)[C@@H](O[C@H]3O[C@H](CO)[C@@H](O)[C@H](N)[C@@H]3O)[C@H](N)C[C@@H]2N)[C@H](O)[C@@H](O)[C@H]1O	-4%	-30%	.
C[C@]12CC[C@H](O)CC1=CC[C@@H]1[C@H]2CC[C@]2(C)C(c3cccnc3)=CC[C@H]12	1%[25.2 µM]	-11%[25.1 µM]	.
Cc1ccc(-c2nc3ccccn3c2Nc2ccc3c(c2)OCO3)cc1	-8%	-2%	-22
Cc1ccc2occ(CC(=O)Nc3nnc(C(C)C)s3)c2c1	-30%	-16%	-1
CC(C)(C)C1CCc2nc(NC(=O)COc3ccccc3[N+](=O)[O-])sc2C1 (configuration not stated)	4.5µM*	-77%	-2
Cc1ccccc1NCc1cccn1-c1nnc(N2CCOCC2)s1	-22%	-9%	16
O=c1oc2ccccc2n1CCCOc1ccccc1Cl	22%	7.9µM*	34
Cc1oc(-c2ccc(Cl)cc2)nc1CSCC(=O)NCc1ccccc1Cl	?	-39%	-15
CCOc1ccc(-c2oc3ccccc3c(=O)c2O)cc1OCC	25%	?	15
COc1cc(C2c3c(-c4cc(C)ccc4O)n[nH]c3C(=O)N2Cc2ccco2)cc(OC)c1OC (configuration not stated)	-7%	-14%	-17
Cc1ccc(-n2ncc3c(NCc4ccccc4)ncnc32)cc1C	12%	?	37
COc1cc(NC(=O)CSc2nc3nc(C)c(Cc4ccccc4)c(C)n3n2)cc(OC)c1OC	-35%	0%	-3
Cc1ccccc1OCC(O)Cn1c(=N)n(CCN2CCCCC2)c2ccccc21 (configuration not stated)	?	-29%	20
CN1C[C@H]2c3ccccc3Oc3ccc(Cl)cc3[C@@H]2C1	6%	-9%	92*
SMILES	HTT promoter inh	HTT-AS act	DRV1 agonist
Cc1ccc(N2CC(NC(=O)Cc3ccc(F)cc3)CC2=O)cc1C (configuration not stated)	-24%	-9%	-6
CC(C)(C)C1CCC(CC2=C(O)c3ccccc3C(=O)C2=O)CC1 (configuration not stated)	-19%	-8%	-11
CCc1ccc(S(=O)(=O)c2cn(C)c3cc(N4CCC(C)CC4)c(F)cc3c2=O)cc1	-14%	-10%	-4
C=CC[N+]1([C@H]2C[C@H]3[C@@H]4CC[C@H]5C[C@H](OC(C)=O)[C@@H](N6CCCCC6)C[C@]5(C)[C@H]4CC[C@]3(C)[C@H]2OC(=O)CC)CCCCC1	5%	0%	-36
Cc1ccc(CNC(=O)c2cnc3c(-c4ccccc4)c(C)nn3c2C)o1	-14%	7%	-15
NC(N)=Nc1nc(CSCCC(N)=NS(N)(=O)=O)cs1	19%	-27%	.
COc1ccc2c(C)c(CCC(=O)NCCc3ccccc3)c(=O)oc2c1	.	.	49
O=C(NCCCN1CCN(c2ccccc2)CC1)c1cc2c(s1)-c1ccccc1OC2	?	-37%	0
CN1CCC(N(Cc2cccs2)c2ccccc2)CC1	-16%	-21%	10
Cc1ccc(-c2c(C)n3c4c(=O)n(C)c(=O)n(C)c4nc3n2CCO)cc1	2µM*	-43%	?
Cc1ccc(NC(=O)C2CCC(CNS(=O)(=O)c3cccs3)CC2)cc1C (configuration not stated)	-26%	-29%	2
Cn1cc(-c2cnn3c(N)c(Br)c([C@H]4CCCNC4)nc23)cn1	?	-31%	.
CCC(C(=O)OCc1cc(=O)n2nc(CCOC)sc2n1)c1ccccc1 (configuration not stated)	-13%	-16%	-13
COc1cc(F)c(F)c(Nc2ccc(I)cc2F)c1NS(=O)(=O)C1(C[C@H](O)CO)CC1	-9%	-12%	.
CCc1ccccc1NC(=O)CSc1ncc(S(=O)(=O)c2ccc(C(C)C)cc2)c(N)n1	?	-43%	-32
CCc1ccccc1N(CC)C(=O)Cn1nc(Cc2ccncc2)c2ccccc2c1=O	-28%	-36%	-9
CC(C)c1cc(C(=O)N2Cc3ccc(CN4CCN(C)CC4)cc3C2)c(O)cc1O	?	-58%	.
CC(C)(C)c1ccc(OCC(=O)Nc2ccc(S(=O)(=O)Nc3ncccn3)cc2)cc1	-5%	27%	79*
Cc1ccc(OCC(=O)Nc2nnc(SCc3cc(=O)c4ccccc4[nH]3)s2)cc1	-12%	-18%	120*
O=C(Nc1nnc(S(=O)(=O)N2CCCCCC2)s1)c1ccccc1	17%	23%	31
CCCCc1nn2c(=O)cc(COC(=O)c3cccc(NC(=O)CCc4ccccc4)c3)nc2s1	72%	0.25µM*	-7
COc1ccc(Cc2ccc(NC(N)=O)cc2)cc1-c1cccc(Cl)c1	-2%	-31%	.
CCOC(=O)c1ccc(NC(=O)c2ccc(-c3cccc(Cl)c3C)o2)cc1	-7%	-22%	-7
Cc1ccc(CS(=O)(=O)c2ncc(Cl)c(C(=O)Nc3nc4ccc(C)cc4s3)n2)cc1	?	-86%	70*
O=C(Nc1ncc(-c2cc(C(F)F)nn2-c2c(Cl)cccc2Cl)s1)C1CC1	?	-42%	.
COc1ccccc1N1CCN(C(=O)c2oc3ccccc3c2N)CC1	.	.	71*
CCc1cccc(NC(=O)Nc2ccc3c(c2)N(C)C(=O)c2ccccc2S3)c1	32µM*	-38%	5
CCOC(=O)c1ccc(O)c(O)c1	7%	11%	41
O=C(OCC(COC(=O)c1cccnc1)(COC(=O)c1cccnc1)COC(=O)c1cccnc1)c1cccnc1	10%	-2%	5
